Calls of active or inactive are those of the source. Rule for the calls: active = hit-call score of the fitted dose curve at least 0.9, where 1 is the maximum; inactive = score below 0.9.
Target: Peroxisome proliferator-activated receptor gamma (Homo sapiens) (UniProt P37231)
Experiment: ERF_TW_NR_COA_hPPARG: Eurofins (ERF) Nuclear Receptor (NR) Functional Coactivator Assay for human Peroxisome Proliferator-activated Receptor gamma (PPARg) Agonism, conducted at Taiwan lab site
Description: ERF_TW_NR_COA_hPPARG is a biochemical, single-readout assay that uses extracted gene-proteins in a cell-free assay. Measurements were taken 16 hours after chemical dosing in a 96-well plate. See PPARgamma Human NHR Functional Agonist Coactivator Assay, Panlabs.ERF_TW_NR_COA_hPPARG is an assay component calculated from the ERF_TW_NR_COA_hPPARG assay. It is designed to measure FRET using a type of binding reporter as detected by fluorescence intensity of rosiglitazone with fluorimetry technology.Data from the assay component ERF_TW_NR_COA_hPPARG was analyzed at the assay endpoint, ERF_TW_NR_COA_hPPARG, in the positive analysis fitting direction relative to DMSO as the negative control and baseline of activity. Using a type of binding reporter, gain-of-signal activity can be used to understand changes in binding as they relate to gene PPARG. To generalize the intended target to other relatable targets, this assay endpoint is annotated to the nuclear receptor intended target family, where the subfamily is non-steroidal.
Human recombinant PPARgamma receptors expressed in insect cells are used. […] Determination of the amount of complex formed is read spectrofluorimetrically (excitation: 337 nm, emission: 520/490 nm). Test compound-induced increase fluorescence by 50 percent or more (>/=50%) relative to 1 uM GW1929 response indicates possible PPARgamma receptor agonist activity. […]

Sequence of Peroxisome proliferator-activated receptor gamma (Homo sapiens) (P37231 whole entry, looked up): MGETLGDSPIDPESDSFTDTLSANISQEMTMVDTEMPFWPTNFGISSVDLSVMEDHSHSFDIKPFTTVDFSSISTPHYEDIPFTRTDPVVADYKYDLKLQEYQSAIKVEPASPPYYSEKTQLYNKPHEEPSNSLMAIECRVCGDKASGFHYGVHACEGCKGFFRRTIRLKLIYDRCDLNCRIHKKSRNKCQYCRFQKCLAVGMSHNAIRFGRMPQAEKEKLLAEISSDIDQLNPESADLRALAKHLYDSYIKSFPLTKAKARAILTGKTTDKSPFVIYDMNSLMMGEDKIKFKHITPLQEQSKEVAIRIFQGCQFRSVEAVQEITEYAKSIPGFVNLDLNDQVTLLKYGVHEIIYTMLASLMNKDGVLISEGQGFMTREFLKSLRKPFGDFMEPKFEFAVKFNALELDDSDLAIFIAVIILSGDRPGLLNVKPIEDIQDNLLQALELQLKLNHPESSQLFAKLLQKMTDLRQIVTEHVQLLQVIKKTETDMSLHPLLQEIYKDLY

**Q.** `O=S(=O)(O)C(F)(F)C(F)(F)C(F)(F)C(F)(F)C(F)(F)C(F)(F)C(F)(F)C(F)(F)F` was tested. Which outcome did it give?
**A.** inactive
